Measured values published in PubChem BioAssay (NCI).
About 83,000 compounds went through this panel and 20% of them were active in at least one assay; those are over-represented in the sample as a whole.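 Values shown are percent growth following 48 h exposure of cells in 96-well plates to a single concentration of compound; below 10 was considered active.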 A number with no mark means an inactive call. Calls of active or inactive are those of the source.

Test system: HCT-15 colon
Assay: NCI-60 one-dose screen, 48 h (100 = growth as untreated, 0 = no growth, -100 = all killed)
Conditions: 10 µM

Structure (SMILES)	growth
NC1=NC(c2ccccc2Cl)N=C(Nc2nn[nH]n2)N1 (centres undefined)	103%
CC(=O)Nc1ccc(-c2cn(-c3cccc(C(=O)Nc4ccc(Cl)c(C(F)(F)F)c4)c3)nn2)cn1	-57.8% (active)
CC(C)Sc1nc(NC2CC2)c(C#N)c(-c2ccccc2)n1	101%
O=C1CCC(N2Cc3cc(CC(=O)Nc4ccc(N5CCCCC5)cc4)ccc3C2=O)C(=O)N1 (centres undefined)	7.29% (active)
N#Cc1c(Cl)nc(SCc2ccc(F)cc2)nc1-c1ccc(F)cc1	87%
Cc1ccc(C(=O)N/C(=C2/OCCN2C)[P+](c2ccccc2)(c2ccccc2)c2ccccc2)cc1	110%
Cc1ccc(C(=O)NNC(=O)CSc2nc3ccccc3c(=O)[nH]2)cc1	103%
Cc1ccc2nc(-c3ccc(-c4nnc(SCC(=O)Nc5ccc(Br)cc5)o4)cc3)[nH]c2c1	42%
CN1C/C(=C\c2ccc(O)cc2O)c2[o+]c3cc(O)ccc3cc2C1	21.9%
COc1ccc2[nH]cc(/C=N/Nc3ccc(Br)cn3)c2c1	6.98% (active)
CCCS(=O)(=O)c1oc(-c2ccc(F)cc2)nc1S(=O)(=O)c1ccc(F)cc1	-81.3% (active)
COC[C@@H](CC(C)C)N=C1NC(=O)/C(=C/c2ccc3ncoc3c2)N1	1.92% (active)
CC(C)C(=O)Nc1ccc(C(=O)NC(=S)Nc2ccc(C(=O)O)cc2)cc1	99.7%
Cc1ccc(C(=O)NCCCNc2nc(Nc3ccc(N4CCN(C)CC4)cc3)nc3ccsc23)cc1	2.1% (active)
CC(=O)Nc1nc(-c2ccc(N3CCN(C)CC3)c(NS(=O)(=O)c3cccc4c(N(C)C)cccc34)c2)cs1	18.5%
S=c1nc(-c2ccccc2)cc(-c2cc3ccccc3nc2Cl)[nH]1	49.7%
O=C(/C=C/Nc1ccc(F)cc1F)c1ccc2c(c1)Nc1ccccc1S2	33.1%
Cc1ccc(-c2nc(Nc3ccccc3C(=O)O)c3ccccc3n2)cc1	4.66% (active)
COc1ccc(C(=O)/C=C/c2cc(C(F)(F)F)cc(C(F)(F)F)c2)cc1S(N)(=O)=O	-58.6% (active)

Structure (SMILES)	growth
COc1ccc(-c2cc(C(=O)N=Nc3c(O)[nH]c4ccccc34)c3ccccc3n2)cc1	-83.1% (active)
CS(=O)(=O)Nc1ccc(-c2ccc3c(c2)ncn3-c2ccc(NC(=O)Nc3ccc(Cl)c(C(F)(F)F)c3)cc2)cc1	-91.3% (active)
O=C(Nc1nc2ccc([N+](=O)[O-])cc2s1)Nc1ccccc1I	1.19% (active)
Clc1ccc2c(N/N=C/c3c[nH]c4ccc(Br)cc34)ccnc2c1	-80.3% (active)
N#Cc1ccc(-c2nn(-c3ccc(C(=O)O)cc3)cc2CNc2cc(Cl)cc(Cl)c2)cc1	25.6%
COc1ccc2[nH]c(=O)c(CSc3ccc(Nc4nccc(-c5ccc(Cl)cc5)n4)cc3)cc2c1	97%
O=C1c2ccccc2C(=O)c2c1c(C(=O)c1ccc(Cl)cc1)n1c2ccc2c3ccccc3ccc21	103%
Cc1ccc(CSc2nc(-c3ccc(F)cc3)c(C#N)c(=O)[nH]2)cc1	84.2%
CCCCCc1ccc(S(=O)(=O)N(C(C)=O)c2cc(-c3csc(N(C)C(C)=O)n3)ccc2N2CCN(C)CC2)cc1	-89.7% (active)
O=C(c1ccc([N+](=O)[O-])c([N+](=O)[O-])c1O)n1[nH]c(=O)c2ccccc2c1=O	39.1%
COC[C@@H](CC(C)C)N=C1NC(=O)/C(=C/c2ccc3ncsc3c2)N1	1.92% (active)
O=C1Nc2cc(Cl)ccc2/C1=C/c1cccc(OCc2ccccc2)c1	-24.8% (active)
CN1CCN(c2ccc(C(=O)/C=C/c3cc(C(F)(F)F)ccc3Cl)cc2)CC1	-86.4% (active)
O=C(Cn1nc(-c2ccccc2)ccc1=O)NN1C(=O)c2ccccc2C1=O	99.2%
O=C(Nc1ccncc1)c1ccc(-n2c(=O)[nH]c3ccccc3c2=O)cc1	97.9%
O=C1N/C(=N\c2nccs2)S/C1=C\c1cccs1	17.4%
COc1cc2c3c(n(CCCn4ccnc4)c(=O)c2cc1OC)-c1nc2c(cc1C3=O)OCO2	52.1%
CN(C)c1cccc2c(S(=O)(=O)Nc3cccc(-c4csc(NC(=O)CCCCCN5CCN(c6cc7c(cc6F)C(=O)N(C6CCC(=O)NC6=O)C7=O)CC5)n4)c3)cccc12 (centres undefined)	77.9%

Test system: HT29 colon
Assay: as above
Conditions: 10 µM

Structure (SMILES)	growth
NC1=NC(c2ccccc2Cl)N=C(Nc2nn[nH]n2)N1 (centres undefined)	115%
CC(=O)Nc1ccc(-c2cn(-c3cccc(C(=O)Nc4ccc(Cl)c(C(F)(F)F)c4)c3)nn2)cn1	-50.3% (active)
CC(C)Sc1nc(NC2CC2)c(C#N)c(-c2ccccc2)n1	87.3%
O=C1CCC(N2Cc3cc(CC(=O)Nc4ccc(N5CCCCC5)cc4)ccc3C2=O)C(=O)N1 (centres undefined)	77.4%
N#Cc1c(Cl)nc(SCc2ccc(F)cc2)nc1-c1ccc(F)cc1	66.6%
Cc1ccc(C(=O)N/C(=C2/OCCN2C)[P+](c2ccccc2)(c2ccccc2)c2ccccc2)cc1	59.7%
Cc1ccc(C(=O)NNC(=O)CSc2nc3ccccc3c(=O)[nH]2)cc1	111%
Cc1ccc2nc(-c3ccc(-c4nnc(SCC(=O)Nc5ccc(Br)cc5)o4)cc3)[nH]c2c1	77.5%
CN1C/C(=C\c2ccc(O)cc2O)c2[o+]c3cc(O)ccc3cc2C1	44.4%
COc1ccc2[nH]cc(/C=N/Nc3ccc(Br)cn3)c2c1	23.3%
CCCS(=O)(=O)c1oc(-c2ccc(F)cc2)nc1S(=O)(=O)c1ccc(F)cc1	-69.6% (active)
COC[C@@H](CC(C)C)N=C1NC(=O)/C(=C/c2ccc3ncoc3c2)N1	8.17% (active)
CC(C)C(=O)Nc1ccc(C(=O)NC(=S)Nc2ccc(C(=O)O)cc2)cc1	111%
Cc1ccc(C(=O)NCCCNc2nc(Nc3ccc(N4CCN(C)CC4)cc3)nc3ccsc23)cc1	8.64% (active)
CC(=O)Nc1nc(-c2ccc(N3CCN(C)CC3)c(NS(=O)(=O)c3cccc4c(N(C)C)cccc34)c2)cs1	21.7%
S=c1nc(-c2ccccc2)cc(-c2cc3ccccc3nc2Cl)[nH]1	67.6%
O=C(/C=C/Nc1ccc(F)cc1F)c1ccc2c(c1)Nc1ccccc1S2	70.8%
Cc1ccc(-c2nc(Nc3ccccc3C(=O)O)c3ccccc3n2)cc1	17.8%
COc1ccc(C(=O)/C=C/c2cc(C(F)(F)F)cc(C(F)(F)F)c2)cc1S(N)(=O)=O	-59.9% (active)

Structure (SMILES)	growth
COc1ccc(-c2cc(C(=O)N=Nc3c(O)[nH]c4ccccc34)c3ccccc3n2)cc1	-15.1% (active)
CS(=O)(=O)Nc1ccc(-c2ccc3c(c2)ncn3-c2ccc(NC(=O)Nc3ccc(Cl)c(C(F)(F)F)c3)cc2)cc1	-84.1% (active)
O=C(Nc1nc2ccc([N+](=O)[O-])cc2s1)Nc1ccccc1I	1.95% (active)
Clc1ccc2c(N/N=C/c3c[nH]c4ccc(Br)cc34)ccnc2c1	-3.08% (active)
N#Cc1ccc(-c2nn(-c3ccc(C(=O)O)cc3)cc2CNc2cc(Cl)cc(Cl)c2)cc1	39.7%
COc1ccc2[nH]c(=O)c(CSc3ccc(Nc4nccc(-c5ccc(Cl)cc5)n4)cc3)cc2c1	104%
O=C1c2ccccc2C(=O)c2c1c(C(=O)c1ccc(Cl)cc1)n1c2ccc2c3ccccc3ccc21	109%
Cc1ccc(CSc2nc(-c3ccc(F)cc3)c(C#N)c(=O)[nH]2)cc1	89.3%
CCCCCc1ccc(S(=O)(=O)N(C(C)=O)c2cc(-c3csc(N(C)C(C)=O)n3)ccc2N2CCN(C)CC2)cc1	-52.5% (active)
O=C(c1ccc([N+](=O)[O-])c([N+](=O)[O-])c1O)n1[nH]c(=O)c2ccccc2c1=O	66.7%
COC[C@@H](CC(C)C)N=C1NC(=O)/C(=C/c2ccc3ncsc3c2)N1	-14.7% (active)
O=C1Nc2cc(Cl)ccc2/C1=C/c1cccc(OCc2ccccc2)c1	-43.8% (active)
CN1CCN(c2ccc(C(=O)/C=C/c3cc(C(F)(F)F)ccc3Cl)cc2)CC1	0.637% (active)
O=C(Cn1nc(-c2ccccc2)ccc1=O)NN1C(=O)c2ccccc2C1=O	120%
O=C(Nc1ccncc1)c1ccc(-n2c(=O)[nH]c3ccccc3c2=O)cc1	105%
O=C1N/C(=N\c2nccs2)S/C1=C\c1cccs1	39.6%
COc1cc2c3c(n(CCCn4ccnc4)c(=O)c2cc1OC)-c1nc2c(cc1C3=O)OCO2	31.5%
CN(C)c1cccc2c(S(=O)(=O)Nc3cccc(-c4csc(NC(=O)CCCCCN5CCN(c6cc7c(cc6F)C(=O)N(C6CCC(=O)NC6=O)C7=O)CC5)n4)c3)cccc12 (centres undefined)	92.3%
